Reference: the supplement of paper PMC8728848
This is one part of a sample in which the strongest signals are shown more often than they occur.

Legend:
Assay in all cases: glycan array binding signal (z-score within array); higher = stronger binding
Conditions in all cases: glycan notation: IUPAC condensed, linker removed
[1] = target: Fuc(a1-2)Gal(b1-3)GalNAc(b1-4)[Neu5Ac(a2-3)]Gal(b1-4)Glc
In short: (§1)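 The binding signal is a Z-score computed within each array and averaged over linkers. Arrays of the same protein sequence at different concentrations or buffers were also averaged together. Data originate from 3228 arrays in the Consortium for Functional Glycomics database, kept only where the protein sequence was available.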

[2] = target: Fuc(a1-2)[Gal(a1-3)]Gal(b1-3)GlcNAc
In short: as §1

[3] = target: Fuc(a1-2)[GalNAc(a1-4)]Gal(b1-4)GlcNAc
In short: as §1

[4] = target: Fuc(a1-4)GlcNAc
In short: as §1

[5] = target: Gal(a1-3)Gal(b1-4)GlcNAc
In short: as §1

[6] = target: Gal(b1-3)[Fuc(a1-4)]GlcNAc
In short: as §1

[7] = target: Gal(b1-3)[Fuc(a1-4)]GlcNAc(b1-3)Gal(b1-4)[Fuc(a1-3)]GlcNAc
In short: as §1

[8] = target: Gal3S(b1-3)GalNAc
In short: as §1

[9] = target: GalNAc(a1-3)Gal
In short: as §1

[10] = target: GalNAc(a1-3)GalNAc
In short: as §1

[11] = target: GalNAc(b1-3)Gal(a1-4)Gal(b1-4)GlcNAc
In short: as §1

[12] = target: GlcA(b1-6)Gal
In short: as §1

[13] = target: GlcNAc(b1-3)Gal(b1-4)Glc
In short: as §1

[14] = target: Man(a1-2)Man(a1-3)Man
In short: as §1

[15] = target: Man(a1-2)Man(a1-3)[Man(a1-2)Man(a1-6)]Man(a1-6)[Man(a1-3)[Man(a1-6)]Man(a1-6)]Man(b1-4)GlcNAc(b1-4)GlcNAc
In short: as §1

[16] = target: Neu5Ac(a2-3)Gal(b1-3)[Neu5Ac(a2-3)Gal(b1-4)]GlcNAc
In short: as §1

[17] = target: Neu5Ac(a2-3)Gal(b1-4)GlcNAc(b1-3)Gal(b1-4)GlcNAc(b1-3)Gal(b1-4)GlcNAc
In short: as §1

[18] = target: Neu5Ac(a2-3)Gal(b1-4)GlcNAc6S
In short: as §1

[19] = target: Neu5Ac(a2-3)Gal(b1-4)[Fuc(a1-3)]GlcNAc(b1-3)Gal(b1-4)GlcNAc
In short: as §1

[20] = target: Neu5Ac(a2-6)Gal(b1-4)GlcNAc(b1-2)Man(a1-3)[Neu5Ac(a2-6)Gal(b1-4)GlcNAc(b1-2)Man(a1-6)]Man(b1-4)GlcNAc(b1-4)GlcNAc
In short: as §1

[21] = target: Neu5Ac(a2-6)GalNAc(b1-4)GlcNAc
In short: as §1

[22] = target: Neu5Gc(a2-3)Gal(b1-3)[Fuc(a1-4)]GlcNAc
In short: as §1

[23] = target: Neu5Gc(a2-3)Gal(b1-4)Glc
In short: as §1

[24] = target: Neu5Gc(a2-6)GalNAc
In short: as §1

[25] = target: Fuc(a1-2)Gal(b1-4)Glc6S
In short: as §1

[26] = target: Fuc(a1-2)[Gal(a1-3)]Gal(b1-4)[Fuc(a1-3)]GlcNAc
In short: as §1

[27] = target: Fuc(a1-2)[GalNAc(a1-3)]Gal(b1-3)GlcNAc
In short: as §1

[28] = target: Fuc(a1-2)[GalNAc(a1-3)]Gal(b1-3)GlcNAc(b1-3)GalNAc
In short: as §1

[29] = target: Fuc(a1-2)[GalNAc(a1-3)]Gal(b1-4)GlcNAc(b1-2)Man(a1-3)[Fuc(a1-2)[GalNAc(a1-3)]Gal(b1-4)GlcNAc(b1-2)Man(a1-6)]Man(b1-4)GlcNAc(b1-4)[Fuc(a1-6)]GlcNAc
In short: as §1

[30] = target: Fuc(a1-3)[Gal(b1-4)]GlcNAc
In short: as §1

[31] = target: Gal(a1-3)Gal(b1-3)GlcNAc(b1-2)Man(a1-3)[Gal(a1-3)Gal(b1-3)GlcNAc(b1-2)Man(a1-6)]Man(b1-4)GlcNAc(b1-4)GlcNAc
In short: as §1

[32] = target: Gal(a1-3)Gal(b1-4)GlcNAc(b1-6)GalNAc
In short: as §1

[33] = target: Gal(b1-3)GlcNAc(b1-3)Gal(b1-4)GlcNAc(b1-2)[Gal(b1-3)GlcNAc(b1-3)Gal(b1-4)GlcNAc(b1-6)]Man(a1-6)[Gal(b1-3)GlcNAc(b1-3)Gal(b1-4)GlcNAc(b1-2)Man(a1-3)]Man(b1-4)GlcNAc(b1-4)[Fuc(a1-6)]GlcNAc
In short: as §1

[34] = target: Gal(b1-3)[Fuc(a1-4)]GlcNAc(b1-6)GalNAc
In short: as §1

[35] = target: Gal(b1-3)[Neu5Ac(b2-6)]GalNAc
In short: as §1

[36] = target: Gal(b1-4)GlcNAc(b1-2)Man(a1-3)[Gal(b1-4)GlcNAc(b1-2)Man(a1-6)]Man(b1-4)GlcNAc(b1-4)GlcNAc
In short: as §1

[37] = target: Gal(b1-4)GlcNAc(b1-3)Gal(b1-4)GlcNAc(b1-2)[Gal(b1-4)GlcNAc(b1-3)Gal(b1-4)GlcNAc(b1-6)]Man(a1-6)[Gal(b1-4)GlcNAc(b1-3)Gal(b1-4)GlcNAc(b1-2)Man(a1-3)]Man(b1-4)GlcNAc(b1-4)[Fuc(a1-6)]GlcNAc
In short: as §1

[38] = target: Gal(b1-4)GlcNAc(b1-3)Gal(b1-4)GlcNAc(b1-3)Gal(b1-4)GlcNAc(b1-2)Man(a1-3)[Gal(b1-4)GlcNAc(b1-3)Gal(b1-4)GlcNAc(b1-3)Gal(b1-4)GlcNAc(b1-2)Man(a1-6)]Man(b1-4)GlcNAc(b1-4)[Fuc(a1-6)]GlcNAc
In short: as §1

[39] = target: Gal(b1-4)GlcNAc(b1-3)Gal(b1-4)GlcNAc(b1-3)Gal(b1-4)GlcNAc(b1-3)Gal(b1-4)GlcNAc(b1-2)[Gal(b1-4)GlcNAc(b1-3)Gal(b1-4)GlcNAc(b1-3)Gal(b1-4)GlcNAc(b1-3)Gal(b1-4)GlcNAc(b1-6)]Man(a1-6)[Gal(b1-4)GlcNAc(b1-3)Gal(b1-4)GlcNAc(b1-3)Gal(b1-4)GlcNAc(b1-3)Gal(b1-4)GlcNAc(b1-2)Man(a1-3)]Man(b1-4)GlcNAc(b1-4)[Fuc(a1-6)]GlcNAc
In short: as §1

[40] = target: Gal3S(b1-3)GlcNAc
In short: as §1

[41] = target: Gal3S6S(b1-4)GlcNAc6S
In short: as §1

[42] = target: Gal6S(b1-3)GlcNAc
In short: as §1

[43] = target: GlcA3S(b1-3)Gal(b1-4)GlcNAc(b1-3)Gal(b1-4)Glc
In short: as §1

[44] = target: GlcNAc(b1-3)Gal(b1-4)GlcNAc(b1-2)Man(a1-3)[GlcNAc(b1-3)Gal(b1-4)GlcNAc(b1-2)Man(a1-6)]Man(b1-4)GlcNAc(b1-4)[Fuc(a1-6)]GlcNAc
In short: as §1

[45] = target: GlcNAc(b1-3)Gal(b1-4)GlcNAc(b1-3)Gal(b1-4)GlcNAc(b1-2)[GlcNAc(b1-3)Gal(b1-4)GlcNAc(b1-3)Gal(b1-4)GlcNAc(b1-6)]Man(a1-6)[GlcNAc(b1-3)Gal(b1-4)GlcNAc(b1-3)Gal(b1-4)GlcNAc(b1-2)Man(a1-3)]Man(b1-4)GlcNAc(b1-4)[Fuc(a1-6)]GlcNAc
In short: as §1

[46] = target: GlcNAc(b1-3)Gal(b1-4)GlcNAc(b1-3)Gal(b1-4)GlcNAc(b1-3)Gal(b1-4)GlcNAc(b1-2)Man(a1-3)[GlcNAc(b1-3)Gal(b1-4)GlcNAc(b1-3)Gal(b1-4)GlcNAc(b1-3)Gal(b1-4)GlcNAc(b1-2)Man(a1-6)]Man(b1-4)GlcNAc(b1-4)GlcNAc
In short: as §1

[47] = target: GlcNAc(b1-3)GalNAc
In short: as §1

[48] = target: Kdn(a2-3)Gal(b1-4)[Fuc(a1-3)]GlcNAc
In short: as §1

[49] = target: Man(a1-2)Man(a1-3)[Man(a1-2)Man(a1-6)]Man(a1-6)[Man(a1-2)Man(a1-2)Man(a1-3)]Man
In short: as §1

[50] = target: Man(a1-3)[Man(a1-6)]Man(a1-6)[Man(a1-2)Man(a1-3)]Man(b1-4)GlcNAc(b1-4)GlcNAc
In short: as §1

[51] = target: Neu5Ac(a2-3)Gal(b1-3)GlcNAc(b1-2)Man(a1-3)[GlcNAc(b1-4)][Neu5Ac(a2-3)Gal(b1-3)GlcNAc(b1-2)Man(a1-6)]Man(b1-4)GlcNAc(b1-4)GlcNAc
In short: as §1

[52] = target: Neu5Ac(a2-3)Gal(b1-3)]Neu5Ac(a2-3)Gal(b1-4)]GlcNAc
In short: as §1

[53] = target: Neu5Ac(a2-3)Gal(b1-4)GlcNAc(b1-2)Man(a1-3)[Neu5Ac(a2-6)Gal(b1-4)GlcNAc(b1-2)Man(a1-6)]Man(b1-4)GlcNAc(b1-4)GlcNAc
In short: as §1

B1: M6PR (Bos taurus), P11456 (protein)
chain: MMSPLHSSWRTGLLLLLLFSVAVRESWQTEEKTCDLVGEKGKESEKELALLKRLTPLFNKSFESTVGQSPDMYSYVFRVCREAGNHSSGAGLVQINKSNGKETVVGRFNETQIFNGSNWIMLIYKGGDEYDNHCGREQRRAVVMISCNRHTLADNFN
[1]
  glycan array binding signal (z-score): 2.76
[2]
  glycan array binding signal (z-score): -0.012
[3]
  glycan array binding signal (z-score): -0.255
[4]
  glycan array binding signal (z-score): -0.026
[5]
  glycan array binding signal (z-score): -0.036
[6]
  glycan array binding signal (z-score): -0.132
[7]
  glycan array binding signal (z-score): 0.169
[8]
  glycan array binding signal (z-score): -0.095
[9]
  glycan array binding signal (z-score): 1.42
[10]
  glycan array binding signal (z-score): 0.045
[11]
  glycan array binding signal (z-score): 0.285
[12]
  glycan array binding signal (z-score): -0.256
[13]
  glycan array binding signal (z-score): 1.12
[14]
  glycan array binding signal (z-score): -0.287
[15]
  glycan array binding signal (z-score): 3.23
[16]
  glycan array binding signal (z-score): -0.269
[17]
  glycan array binding signal (z-score): -0.446
[18]
  glycan array binding signal (z-score): -0.267
[19]
  glycan array binding signal (z-score): 0.517
[20]
  glycan array binding signal (z-score): -0.279
[21]
  glycan array binding signal (z-score): 0.219
[22]
  glycan array binding signal (z-score): -0.343
[23]
  glycan array binding signal (z-score): -0.187
[24]
  glycan array binding signal (z-score): 1.03

B2: CM2 (Cordyceps militaris) (protein)
chain: MEIAEQNVGKSCAIVNLIPPKEGSNIWTAKQVTIARNLPPNRGTGRHQIDWSFGPVKVTGYVDTTNWEIGVTVSIMGIDLGTVYGNLRDGVVLNVDLFLAKGQVRFYLKNGNEVWVHLSVEIRFDGKFEGDYKIITV
[1]
  glycan array binding signal (z-score): 0.28
[25]
  glycan array binding signal (z-score): -0.639
[26]
  glycan array binding signal (z-score): 1.81
[27]
  glycan array binding signal (z-score): 1.61
[28]
  glycan array binding signal (z-score): 1.29
[29]
  glycan array binding signal (z-score): 0.394
[30]
  glycan array binding signal (z-score): 0.057
[31]
  glycan array binding signal (z-score): -0.635
[32]
  glycan array binding signal (z-score): -0.847
[33]
  glycan array binding signal (z-score): 0.677
[34]
  glycan array binding signal (z-score): 0.038
[35]
  glycan array binding signal (z-score): 0.422
[36]
  glycan array binding signal (z-score): -1.28
[37]
  glycan array binding signal (z-score): 2.29
[38]
  glycan array binding signal (z-score): 3.05
[39]
  glycan array binding signal (z-score): 1.2
[40]
  glycan array binding signal (z-score): 0.015
[41]
  glycan array binding signal (z-score): 3.73
[42]
  glycan array binding signal (z-score): -0.595
[43]
  glycan array binding signal (z-score): 0.06
[44]
  glycan array binding signal (z-score): 2.3
[45]
  glycan array binding signal (z-score): 3.55
[46]
  glycan array binding signal (z-score): -0.287
[47]
  glycan array binding signal (z-score): -0.452
[48]
  glycan array binding signal (z-score): 0.801
[49]
  glycan array binding signal (z-score): 2.53
[50]
  glycan array binding signal (z-score): 2.43
[51]
  glycan array binding signal (z-score): 1.74
[52]
  glycan array binding signal (z-score): 3.98
[53]
  glycan array binding signal (z-score): 0.37
